Where “and” joins values, the source holds several entries; their conditions need not be identical. Equal values may be shown once. Inconclusive results are not listed. Values without a mark were called inactive. The call rests on the fitted dose curve; in most records, active means well fitted activation curve with a large enough effect; inconclusive means small, poorly fitted or top-dose-only effect; inactive means no such curve, though single readings can be large or run the other way.
Target: Cellular tumor antigen p53 (Homo sapiens) (UniProt P04637)
Test: Primary qHTS for small molecule compounds that upregulate eGFP-tagged delta133p53alpha (in N-terminal) cells. (AID 2060322);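 further: series mostly up to about 56 µM; 0% = DMSO vehicle and 100% = reference activator; nearly all actives have a fitted effect of over 75% in size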
Conditions: NCI-H358 eGFP-delta133p53alpha fluorescence, 24 h; activation: active compounds read high
How it was run: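 NCI-H358 cells pre-induced 24 h with 10 ng/ml doxycycline for eGFP-delta133p53alpha, plated dox-free and exposed 24 h at 37C to titrated compounds. Fixed, Hoechst-stained; gated GFP peak intensity by laser scanning cytometry, normalized to DMSO (0%) and 57.5 uM 5-azacytidine (100%).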

Chain of Cellular tumor antigen p53 (Homo sapiens) (P04637 whole entry, looked up): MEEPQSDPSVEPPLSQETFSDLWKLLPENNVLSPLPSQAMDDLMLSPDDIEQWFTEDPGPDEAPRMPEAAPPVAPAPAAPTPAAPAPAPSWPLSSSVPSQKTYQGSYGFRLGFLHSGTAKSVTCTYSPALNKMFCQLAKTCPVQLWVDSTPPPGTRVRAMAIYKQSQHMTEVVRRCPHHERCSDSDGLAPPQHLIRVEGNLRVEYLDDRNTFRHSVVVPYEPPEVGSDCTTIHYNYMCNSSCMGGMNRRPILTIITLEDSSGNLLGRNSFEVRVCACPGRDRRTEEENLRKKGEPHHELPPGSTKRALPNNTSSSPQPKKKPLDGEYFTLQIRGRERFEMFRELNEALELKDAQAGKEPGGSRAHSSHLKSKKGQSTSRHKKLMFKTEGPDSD

In order of falling activation:
1. CCCCCCCCCCCCCCCCCC(=O)O  24.3%
2. Cc1cn([C@@H]2O[C@H](CO)[C@@H](O)[C@H]2F)c(=O)[nH]c1=O  5.67%
3. NC(=O)NS(=O)(=O)c1ccc(Cl)cc1  1.69%
4. C=C1C(=CC=C2CCC[C@]3(C)[C@@H]([C@H](C)CCCC(C)(C)O)CC[C@@H]23)C[C@@H](O)C[C@@H]1O  -4.26%
5. O=C(CCOCCOCCOCCOCCC(=O)Nc1c(I)cc(I)c(C(=O)O)c1I)Nc1c(I)cc(I)c(C(=O)O)c1I  -9.21%
6. Cc1ccccc1N=Nc1ccc(N=Nc2c(O)ccc3ccccc23)c(C)c1  -17.5%

For CC(C)OC(=O)OCOP(=O)(CO[C@H](C)Cn1cnc2c(N)ncnc21)OCOC(=O)OC(C)C, the activation was -1.51% and -14.1%.

— PubChem BioAssay (NCATS)
